# Test results: PubChem BioAssay (Tox21)
# Activity calls are given as the source filed them. Entries that show only a call come without a potency. The call rests on the fitted dose curve; in most records, active means well fitted curve in the direction sought with a large enough effect in the signal ratio in the repeat runs (not every such curve was filed as active); inconclusive means weak or mixed curves, or effect the other way; inactive means no such curve, though single readings can be large or run the other way; the % refers to the signal ratio.
# Target: Estrogen receptor (Homo sapiens) (UniProt P03372)
# Sequence (P03372 whole entry, looked up): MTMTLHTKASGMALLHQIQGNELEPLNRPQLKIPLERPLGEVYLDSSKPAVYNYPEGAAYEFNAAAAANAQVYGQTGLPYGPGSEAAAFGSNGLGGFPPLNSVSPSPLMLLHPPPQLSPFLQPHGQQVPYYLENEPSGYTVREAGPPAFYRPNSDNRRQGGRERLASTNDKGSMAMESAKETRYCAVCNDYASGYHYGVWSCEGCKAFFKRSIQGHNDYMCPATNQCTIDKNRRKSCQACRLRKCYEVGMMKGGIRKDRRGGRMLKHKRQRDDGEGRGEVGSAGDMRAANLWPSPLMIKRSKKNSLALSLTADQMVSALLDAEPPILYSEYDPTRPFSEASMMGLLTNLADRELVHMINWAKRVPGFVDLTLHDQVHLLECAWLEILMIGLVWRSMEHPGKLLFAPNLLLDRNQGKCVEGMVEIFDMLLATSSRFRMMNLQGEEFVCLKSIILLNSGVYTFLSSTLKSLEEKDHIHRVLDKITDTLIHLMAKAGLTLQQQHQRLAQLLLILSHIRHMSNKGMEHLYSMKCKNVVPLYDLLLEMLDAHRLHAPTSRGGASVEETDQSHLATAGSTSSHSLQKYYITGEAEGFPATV
# Experiment: qHTS assay to identify small molecule antagonists of the estrogen receptor alpha (ER-alpha) signaling pathway (AID 743069)
# Conditions: HEK293 ER-alpha-UAS-bla, beta-lactamase ratio, antagonist mode; series mostly up to 69.4 µM
# Source text: National Center for Advancing Translational Sciences [NCATS]
# NIH Chemical Genomics Center [NCGC]
# U.S. Environmental Protection Agency [EPA]
# National Institutes of Environmental Health Sciences [NIEHS]
# National Toxicology Program [NTP]
# U.S. Food and Drug Administration [FDA]
# Estrogen receptor (ER), a nuclear hormone receptor, plays an important role in development, metabolic homeostasis and reproduction. Two subtypes of ER, ER-alpha and ER-beta have similar expression patterns with some uniqueness in both types. Endocrine disrupting chemicals (EDCs) and their interactions with steroid hormone receptors like ER causes disruption of normal endocrine function. To identify the compounds that inhibit ER signaling, an ER-alpha-UAS-bla GripTiteTM cell line (Invitrogen, Carlsbad, CA, USA) containing a beta-lactamase reporter gene under the control of an Upstream Activator Sequence (UAS) stably integrated into HEK293 cells was used to screen the Tox21 10K compound library.
# Tox21 Assay Protocol Summary:
# ER-alpha-bla cells were cultured in assay medium containing 2% charcoal stripped FBS overnight in the culture flasks before the assay was performed. The cells were dispensed at 5,000 cells/5 uL of assay medium per well into black wall/clear-bottom 1536-well plates using a Multidrop Combi (ThermoFisher Scientific, Waltham, MA) dispenser. After the assay plates were incubated at a 37C and 5% CO2 for 4 hr, 23 nL of compounds dissolved in DMSO, positive controls or DMSO only was transferred to the assay plate by a Pintool station (Kalypsys, San Diego, CA), followed by addition of 1 uL of 17beta-estradiol in assay medium using a Flying Reagent Dispenser (Aurora Discovery, San Diego, CA). The plates were incubated at 37C and 5% CO2 for 18 hr. Then 1 uL of LiveBLAzerTM B/G FRET substrate was added using a Flying Reagent Dispenser, the plates were incubated at room temperature for 2 hours, and fluorescence intensity was measured by an Envision plate reader (PerkinElmer, Shelton, CT).
# Potency means the concentration at half of the fitted maximal effect.
row,Structure (SMILES),Potency
1,CCN1C(=O)c2ccccc2C1Nc1ccc(OCCN2CCCCC2)cc1 (stereo not given),inactive
2,CC[N+](CC)(CC)CCOC(=O)C(C1CCCC1)C1CCCC1,inactive
3,O=S(=O)(O)c1ccc(N=Nc2c(O)ccc3ccccc23)cc1,inactive
4,COc1cc(/C=C/c2ccccc2)oc(=O)c1,inactive
5,CCN(CC)c1ccc2c(-c3ccc(S(=O)(=O)O)cc3S(=O)(=O)[O-])c3ccc(=[N+](CC)CC)cc-3oc2c1,inactive
6,[Cl][Pt-2]([Cl])([Cl])[Cl],inactive
7,C[Si](Cl)(c1ccccc1)c1ccccc1,inactive
8,CCc1ccc(Br)cc1,inactive
9,CC(C)CCOC(=O)/C=C/c1ccccc1,inactive
10,CCC(COC(=O)CCS)(COC(=O)CCS)COC(=O)CCS,inactive
11,CC(C)CCCCCOC(=O)CCS,inactive
12,[Cu+],inactive
13,O=C(Nc1ccc2c(O)c(N=Nc3ccc(N=Nc4ccc(S(=O)(=O)O)cc4)cc3)c(S(=O)(=O)O)cc2c1)c1ccccc1,inactive
14,COC(=O)C1=C(C)NC(C)=C(C(=O)OCCN2CCN(C(c3ccccc3)c3ccccc3)CC2)C1c1cccc([N+](=O)[O-])c1 (stereo not given),8.49 µM [inconclusive] (active)
15,CCc1cccc(CC)c1NC(=O)CN(CC(=O)O)CC(=O)O,inactive
16,CCCCNS(=O)(=O)c1ccc(C)cc1,inactive
17,NC(=O)c1cccc([N+](=O)[O-])c1,inactive
18,CCOc1ccc2ccccc2c1C(=O)N[C@@H]1C(=O)N2[C@@H]1SC(C)(C)[C@@H]2C(=O)O,inactive
19,CCN(CCN)c1cccc(C)c1,inactive
20,CC(C)Cn1cnc2c(N)nc3ccccc3c21,inactive

row,Structure (SMILES),Potency
1,CCOC(=O)NNc1ccc(N(CC)CC(C)O)nn1 (stereo not given),inactive
2,C1CCC(SSC2CCCCC2)CC1,inactive
3,S=c1nccc[nH]1,inactive
4,Cc1c(C)c2c(c(C)c1OC(=O)c1cccnc1)CC[C@@](C)(CCC[C@H](C)CCC[C@H](C)CCCC(C)C)O2,inactive
5,C=C(CC)C(=O)c1ccc(OCC(=O)O)c(Cl)c1Cl,inactive
6,Cc1nc2n(c(=O)c1CCN1CCC(c3noc4cc(F)ccc34)CC1)CCCC2,inactive
7,O[C@@H]([C@H](O)[C@H](O)CBr)[C@H](O)CBr,inactive
8,CC(C)(c1cc(Br)c(OCC(Br)CBr)c(Br)c1)c1cc(Br)c(OCC(Br)CBr)c(Br)c1 (stereo not given),inactive
9,CN(C)c1ccc(C(=C2C=CC(=[N+](C)C)C=C2)c2ccc(N(C)C)cc2)cc1,34.7 µM [cytotoxic] (active)
10,COC(=O)Nc1nc2ccc(C(=O)c3ccccc3)cc2[nH]1,inactive
11,C=Cc1ccccc1C=C,inactive
12,CCCCC(CC)COC(=O)CCCCC(=O)OCc1ccccc1 (stereo not given),inactive
13,CC(C)OC(=O)C(O)(CC(=O)O)CC(=O)O,inactive
14,OCCN1CCN(CCCN2c3ccccc3Sc3ccc(C(F)(F)F)cc32)CC1,inactive
15,CCCCCc1ccc(Cl)cc1,inactive
16,COC(=O)c1ccccc1C,inactive
17,OC/C=C/CO,inactive
18,C=CC(C)(CCC=C(C)C)OC=O (stereo not given),inactive
19,Cc1cc(C(C)(C)C)cc(C)c1CC1=NCCN1,inactive
20,CCO[Si](OCC)(OCC)OCC,inactive
